# Test results as given in PubChem BioAssay (NCATS).
# Records with an inconclusive call do not appear. Calls of active or inactive are those of the source. Calls follow the shape of the full dose curve.
# Target: Peroxisome proliferator-activated receptor delta (Homo sapiens) (UniProt Q03181)
# Assay: qHTS assay for small molecule agonists of peroxisome proliferator-activated receptor delta signaling (AID 588534);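 also: 0% = DMSO basal wells and 100% = positive control agonist at 10 µM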
# Settings: HEK293T PPARdelta-UAS-bla, beta-lactamase ratio, 18 h; series mostly up to 76.7 µM; activation: at the top concentration
# Outline: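 Agonist-mode beta-lactamase reporter readout (CCF4 dye, 2 h at RT) after 18 h at 37 °C exposure to a titration; Hill-equation fitting gave EC50 and maximal response.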
# Peroxisome proliferator-activated receptor delta (Homo sapiens), sequence (Q03181 whole entry, looked up): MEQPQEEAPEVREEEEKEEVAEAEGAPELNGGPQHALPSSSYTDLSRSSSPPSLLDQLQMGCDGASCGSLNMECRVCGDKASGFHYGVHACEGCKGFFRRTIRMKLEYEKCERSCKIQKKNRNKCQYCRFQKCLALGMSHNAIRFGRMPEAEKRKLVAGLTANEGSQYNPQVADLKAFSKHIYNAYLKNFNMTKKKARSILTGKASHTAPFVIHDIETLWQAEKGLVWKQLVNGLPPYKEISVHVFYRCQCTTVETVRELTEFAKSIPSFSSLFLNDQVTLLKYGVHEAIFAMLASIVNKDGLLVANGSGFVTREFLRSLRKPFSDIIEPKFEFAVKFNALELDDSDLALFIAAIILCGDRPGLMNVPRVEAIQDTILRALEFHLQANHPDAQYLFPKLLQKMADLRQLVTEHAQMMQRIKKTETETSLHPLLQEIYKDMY
SMILES,activation,outcome
C/C(=C\C(C)CC(C)CC(C)C)C1CC(=O)OC1=O (centres undefined),-2.11% (inactive),–
C=CCCCCCCCCCC,2.62% (inactive),–
C=C(C#N)C(=O)OCC,0.705% (inactive),–
NC(=O)CCCCC(N)=O,7.26% (inactive),–
NC(=O)Nc1nc2ccccc2[nH]1,2.79% (inactive),–
CCCCCCN,2.91% (inactive),–
Cc1ccccc1Br,0.0217% (inactive),–
CC(C)CCCCOC(=O)c1ccccc1C(=O)OCCCCC(C)C,1.05% (inactive),–
OC(CCl)CCl,9.83% (inactive),–
C=CC(C)(O)CCCC(C)CCCC(C)CCCC(C)C (centres undefined),15.6% (inactive),–
O=C(O)CNC(=O)c1ccc(CO)o1,-9.52% (inactive),–
CC(=O)Nc1ccccc1C,6.63% (inactive),–
CCOC(=O)OCC,3.84% (inactive),–
CCCCCNCCCCC,–,inactive
ClCCCl,–,inactive
Fc1ccccc1,10.2% (inactive),–
BrC(Br)C(Br)Br,10.2% (inactive),–
O=[N+]([O-])C(CO)(CO)CO,0.0302% (inactive),–
Nc1cccc(S(=O)(=O)O)c1,-1.02% (inactive),–
CC1(C)CC(N)CC(C)(CN)C1 (centres undefined),-0.343% (inactive),–

SMILES,activation,outcome
CC1(C)C(=O)NC(=O)N1CO,4.34% (inactive),–
CCCCOCCOCCOCCO,1.78% (inactive),–
O=C(/C=C/c1ccc(O)c(O)c1)OC1C[C@](O)(C(=O)O)C[C@@H](O)[C@H]1O (some centres undefined),–,inactive
C=Cc1ccccn1,5.39% (inactive),–
Cc1ccc([N+](=O)[O-])c(N)c1,10.7% (inactive),–
CCCCCCCCO,–,inactive
CCCCN(CCCC)CCCCCCN(CCCC)CCCC,0.503% (inactive),–
CC(=O)Nc1cccc(C)c1,0.0454% (inactive),–
CCCCNCC,8.6% (inactive),–
CC(=O)Nc1ccc(C)cc1,-7.13% (inactive),–
O=c1[nH]ncc2ccccc12,-8.59% (inactive),–
OC/C(Br)=C(\Br)CO,10.6% (inactive),–
CCCCC(CC)C(=O)OCCOCCOCCOC(=O)C(CC)CCCC (centres undefined),-9.72% (inactive),–
CCCCC(=O)N(C)C,9.07% (inactive),–
Cc1cccc(C)c1[N+](=O)[O-],–,inactive
Cc1ccc2ccccc2c1[N+](=O)[O-],-2.25% (inactive),–
CCOc1cccc(N)c1,16.1% (inactive),–
C/C=C(/C)C#N,3.11% (inactive),–
COCCO,–,inactive
